Columns and labels:
Experiment in all cases: PBM binding z-score (relative to random genomic background probes); higher = stronger binding; sequences stand for … in GC…GCGATTGACAGCGTAGAATGAAGG
[1] = test system: FXR:RXRa (NR concentration 270 nM, RXRa partner concentration 90 nM)
Summary of the method: (§1)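 Probes were double-stranded and carried 34-nt variable regions with direct-repeat seeds, single-nucleotide variants, half-site ablations and random human genomic background sequences, printed on custom Agilent 4×180K protein-binding microarrays. Arrays were incubated 1 h with ligand-free nuclear receptor dimers in PBS pH 7.4, 2% milk, 0.02% Triton X-100, 1 mM DTT, 0.2 mg/mL BSA and 0.4 mg/ml salmon testes DNA. Antibodies against each partner (one per run) detected binding, and scanned fluorescence was regression-normalized. Binding z-scores use the random background probes as reference.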

[2] = test system: LXRa:RXRa (NR concentration 270 nM, RXRa partner concentration 90 nM)
Summary of the method: as §1

[3] = test system: LXRa homodimer (NR concentration 270 nM)
Summary of the method: as §1

[4] = test system: LXRb:RXRa (NR concentration 270 nM, RXRa partner concentration 90 nM)
Summary of the method: as §1

[5] = test system: LXRb homodimer (NR concentration 270 nM)
Summary of the method: as §1

[6] = test system: PPARa:RXRa (NR concentration 270 nM, RXRa partner concentration 90 nM)
Summary of the method: as §1

[7] = test system: PPARg:RXRa (NR concentration 180 nM, RXRa partner concentration 90 nM)
Summary of the method: as §1

[8] = test system: PPARg:RXRa 270nM:90nM, anti-RXR (NR concentration 270 nM, RXRa partner concentration 90 nM)
Summary of the method: as §1

[9] = test system: PPARg:RXRa 30nM:10nM, anti-RXR (NR concentration 30 nM, RXRa partner concentration 10 nM)
Summary of the method: as §1

[10] = test system: PPARg:RXRa 90nM:30nM, anti-RXR (NR concentration 90 nM, RXRa partner concentration 30 nM)
Summary of the method: as §1

[11] = test system: PPARg:RXRa DBDmut IVT, anti-RXR (DBD mutation: RXRa K156A/R161A, NR concentration 270 nM, RXRa partner concentration 90 nM)
Summary of the method: as §1

[12] = test system: PPARg:RXRa IVT, anti-PPARg (NR concentration 270 nM, RXRa partner concentration 90 nM)
Summary of the method: as §1

[13] = test system: PPARg DBDmut:RXRa IVT, anti-PPARg (DBD mutation: PPARg1 K132A/R137A, NR concentration 270 nM, RXRa partner concentration 90 nM)
Summary of the method: as §1

[14] = test system: PPARg DBDmut IVT, anti-PPARg (DBD mutation: PPARg1 K132A/R137A, NR concentration 270 nM)
Summary of the method: as §1

[15] = test system: PPARg homodimer (NR concentration 180 nM)
Summary of the method: as §1

[16] = test system: PXR:RXRa (NR concentration 270 nM, RXRa partner concentration 90 nM)
Summary of the method: as §1

[17] = test system: PXR homodimer (NR concentration 270 nM)
Summary of the method: as §1

[18] = test system: RARa:RXR (NR concentration 270 nM, RXRa partner concentration 90 nM)
Summary of the method: as §1

[19] = test system: RARa homodimer (NR concentration 270 nM)
Summary of the method: as §1

[20] = test system: RARb:RXRa (NR concentration 270 nM, RXRa partner concentration 90 nM)
Summary of the method: as §1

Row | Sequence | PBM binding z-score [1] | PBM binding z-score [2] | PBM binding z-score [3] | PBM binding z-score [4] | PBM binding z-score [5] | PBM binding z-score [6] | PBM binding z-score [7] | PBM binding z-score [8] | PBM binding z-score [9] | PBM binding z-score [10] | PBM binding z-score [11] | PBM binding z-score [12] | PBM binding z-score [13] | PBM binding z-score [14] | PBM binding z-score [15] | PBM binding z-score [16] | PBM binding z-score [17] | PBM binding z-score [18] | PBM binding z-score [19] | PBM binding z-score [20]
1 | TCATGTAGATCAATAGAGGTTAAGAAAGTGCGCT | 1.01 | 3.41 | 0.701 | 1.95 | 0.112 | 1.83 | 0.225 | 1.59 | 3.1 | 1.96 | 2.25 | 0.891 | 0.493 | 0.436 | 0.475 | 3.08 | 0.426 | 1.85 | 0.825 | 1.02
2 | CCAGCTAGGTCAATGGTCAGCTAAAGCAGCTCGC | 2.92 | 2.06 | -0.24 | 1.27 | -0.685 | 3.2 | 5.08 | 5.75 | 3.27 | 5.34 | 4.9 | 4.47 | -0.141 | -0.0695 | 1.28 | 0.737 | -0.176 | 1.49 | -0.163 | 3.73
3 | ATCTCTAGGTAAACTTCAGTGAAAGATCGATAGA | 0.831 | 0.515 | 0.351 | 0.0821 | 1.21 | 0.408 | 0.488 | 0.399 | 0.397 | 0.45 | 2.68 | 2.02 | 1.5 | 1.2 | 0.999 | 0.0812 | 0.42 | 0.344 | 1.42 | 0.268
4 | GCTAGCAGGCCATTTGGGTCACGCAATGACGGGC | 0.679 | 0.476 | -0.416 | 0.378 | -0.491 | 2.23 | 1.32 | 1.45 | 0.36 | 0.648 | 2.42 | 3.05 | -0.368 | -0.646 | 0.0821 | 1.13 | -0.117 | 1.88 | -0.356 | 1.91
5 | TGTCAAAGATCAAAGGTAACGTAAGTATCCACAC | 1.19 | 1.08 | -0.325 | 1.32 | -0.103 | 2.73 | 4.17 | 4.22 | 2.19 | 3.68 | -0.516 | 2.24 | 1.24 | 1.01 | 0.484 | 1.26 | -0.19 | 2.22 | 0.426 | 1.02
6 | GCGACGGGGGCATCAGCAGGTTACCATAACTTAA | 2.95 | 3.18 | 0.557 | 5.21 | 8.02 | 4.19 | 2.48 | 3.35 | 1.55 | 2.59 | 1.76 | 4.14 | 7.32 | 9.29 | 1.83 | 3.29 | 0.826 | 3.42 | -0.447 | 3.16
7 | ATCTCTCGGTAAAGATAGTTCAGTGAATGCAAAT | 0.327 | 1.31 | 0.62 | 0.406 | 0.893 | 0.353 | 0.0238 | 0.0221 | 0.409 | 0.333 | -0.304 | 0.216 | 0.814 | 0.624 | 1.08 | 0.754 | 0.572 | 0.965 | 1.32 | 0.868
